NPC1 prom act = NPC1 promoter activation; 320,000 compounds, 2.4% hits; AID 485313; Huh7 NPC1 promoter luciferase reporter, 24 h; Potency, µM (highest dose often 9.22 µM), most hits filed as activators; further: nearly all actives have a fitted effect of over 60% in size
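NPC1 promoter–luciferase Huh7 cells; 24 h compound; luminescence.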
SMN2 splice up = enhancers of SMN2 splice variant expression | HEK293 SMN2-luciferase splicing reporter, luminescence, 30-36 h | Potency, µM (highest dose often 46.1 µM), most hits filed as activators | 210,000 compounds, 2.8% hits | AID 1458; further: nearly all actives have a fitted effect of over 55% in size
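qHTS luciferase splicing reporter: luminescence rises when SMN2 exon 7 is included in transfected HEK293 cells. Compound exposure lasted 30-36 h at 37C, with 4.5 mM final sodium butyrate as control, followed by a ONE-Glo read.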
ELG1 genotox = induces genotoxicity in HEK293T cells with luciferase-tagged ELG1; 330,000 compounds, 1.3% hits; HEK293T ELG1-luciferase reporter, luminescence, 16 h; Potency, µM (top dose mostly 46 µM), hits mostly activators; further: nearly all actives have a fitted effect of over 60% in size
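16 hr compound incubation (37 °C, 5% CO2) of HEK293T cells carrying luciferase-tagged ELG1; luciferase then measured by ONE-Glo luminescence after 30 min at RT.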
FLuc modulator = inhibits or activates purified firefly luciferase, miR-21 counter-screen. P08659. purified FLuc, Km substrates, luminescence inhibition. Potency, µM (top dose mostly 57.5 µM), usual class: inhibitors. 360,000 compounds, 6.9% hits. AID 588342; further: nearly all actives have a fitted effect of over 55% in size
Target sequence (P08659 whole entry, looked up): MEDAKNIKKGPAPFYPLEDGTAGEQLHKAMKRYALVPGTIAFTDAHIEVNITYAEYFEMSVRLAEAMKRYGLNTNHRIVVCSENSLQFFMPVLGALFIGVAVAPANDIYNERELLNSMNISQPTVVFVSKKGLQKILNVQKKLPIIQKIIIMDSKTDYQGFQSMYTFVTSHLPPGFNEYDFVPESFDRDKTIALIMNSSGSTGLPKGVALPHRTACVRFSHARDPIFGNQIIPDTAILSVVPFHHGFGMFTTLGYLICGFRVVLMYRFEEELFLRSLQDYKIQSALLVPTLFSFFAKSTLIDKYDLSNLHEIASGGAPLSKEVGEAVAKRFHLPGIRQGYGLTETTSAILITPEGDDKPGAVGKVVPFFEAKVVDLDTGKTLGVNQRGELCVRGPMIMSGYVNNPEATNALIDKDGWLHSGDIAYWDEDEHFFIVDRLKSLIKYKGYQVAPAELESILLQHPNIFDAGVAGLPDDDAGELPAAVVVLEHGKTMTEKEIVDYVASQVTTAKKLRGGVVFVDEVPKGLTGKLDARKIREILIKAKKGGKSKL
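Purified P. pyralis luciferase, 10 nM final, with Km-level 10 uM D-luciferin and 10 uM ATP in 50 mM Tris acetate pH 7.5, 10 mM Mg acetate, 0.01% Tween-20, 0.05% BSA; 6-point qHTS titration about 60 µM downward; luminescence read.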
Luc counter = Kinase-Glo luciferase inhibition (counter-screen); Kinase-Glo luciferase, ATP luminescence, 8 min; 200,000 compounds, 0.28% hits; Q27757; Potency, µM (titrated, usually from 38.3 µM), most hits filed as inhibitors; further: nearly all actives have a fitted effect of over 60% in size
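Inhibition of Kinase-Glo luciferase light generation was assessed at 10 uM ATP in pH 7.2 imidazole buffer, with luminescence measured after eight minutes at ambient temperature.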
Rab9 promoter act = Rab9 promoter activation | Huh7 Rab9 promoter-luciferase reporter, luminescence, 24 h | Potency, µM (titrated, usually from 9.22 µM), hits mostly activators | 320,000 compounds, 2.8% hits | AID 485297; further: nearly all actives have a fitted effect of over 60% in size
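Huh7 cells stably carrying a Rab9 promoter-luciferase reporter, 1500 cells per well in OP-MEM I with 10% FBS, treated with compound 24 hours at 37C. Luciferase activity read by luminescence after 10 minutes with Amplite reagent.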
Numbers stand for hits; i = inactive; ? = inconclusive; nt = not tested or not shown; [ ] = remark or other dose. A selection: hits, their analogues and other compounds. The true share with any hit is near 7.4%. The call rests on the fitted dose curve; in most records, active means well fitted curve in the direction sought with a large enough effect; inconclusive means small, poorly fitted or top-dose-only effect, or another doubt; inactive means no such curve, though single readings can be large; an effect the other way counts as inactive or inconclusive.

SMILES	NPC1 prom act	SMN2 splice up	ELG1 genotox	FLuc modulator	Luc counter	Rab9 promoter act
CCOCCCNc1ccc(-c2ccccc2)nn1	?	14µM	13µM	?	i	2.2µM
CN(C)Cc1ccccc1-c1ccc2ncnc(N3CCOCC3)c2c1	nt	i	nt	nt	i	nt
COc1ccc(/C=N/N(C)c2cc(=O)n(C)c(=O)[nH]2)cc1OC	i	i	?	17µM	i	i
O=C(NCc1ccccc1)c1cnc2sc(N3CCCC3)nn2c1=O	nt	nt	nt	i	nt	nt
COc1cccc(NC(=O)c2c(C)oc3nc(C)nc(N4CCCC4)c23)c1	nt	nt	nt	i	nt	nt
CC1CCC(C(=O)NC(C(=O)OCC(=O)c2ccccc2)C(C)C)CC1 (stereo not given)	nt	i	nt	?	nt	nt
COc1cccc(-c2ccc3ncnc(NCc4cccc(F)c4)c3c2)c1	i	nt	nt	i	nt	i
CCS(=O)(=O)N1CCc2cc(C(=O)Nc3ccc(OC)c(Cl)c3)ccc21	nt	nt	nt	i	nt	nt
c1ccc(CCc2nc(-c3ccccc3)no2)cc1	?	i	?	12µM	i	?
NCCCCCc1cnc[nH]1	nt	nt	nt	nt	i	nt
Nc1nc2c(s1)COc1ccccc1-2	i	nt	i	?	i	i
Cc1cccc(NC(=O)C(=O)NCC(c2cccnc2)N2CCc3ccccc3C2)c1C (stereo not given)	nt	nt	nt	i	nt	nt
COc1ccccc1Nc1ncnc2c1nc1n2CCCC1	nt	nt	nt	i	nt	nt
CC(OC(=O)c1ccc(NC(=O)CC#N)cc1)C(=O)Nc1ccc(Oc2ccccc2)cc1 (stereo not given)	i	nt	i	i	nt	i
CCOc1ccccc1CNCc1c(C(=O)O)n(Cc2ccc(F)cc2)c2cc(C)ccc12	nt	nt	nt	i	nt	nt
C[N+]1(C)CC(O)[C@H](C(=O)[O-])C1 (stereo not given in full)	nt	i	nt	nt	i	nt
O=C(c1ccc(CSc2nc3ccncc3n2Cc2ccccc2)cc1)N1CCCCCC1	nt	i	nt	17µM	nt	nt
COCCCNC(=S)N/N=C/c1ccc(O)cc1O	i	nt	i	?	nt	i
O=C(Nc1cc([N+](=O)[O-])ccc1O)c1ccc2c(c1)C(=O)N(Cc1ccco1)C2=O	4µM	nt	i	?	nt	4µM
Nc1nccnc1C(=O)N/N=C/c1ccco1	i	nt	i	13.5µM	nt	?
COc1nnc(-c2ccc(N3CCCCC3)c(NC(=O)c3ccccc3Cl)c2)c2ccccc12	nt	i	nt	i	nt	nt
Fc1ccccc1Nc1ncnc2c1nc1n2CCCCC1	nt	nt	nt	12µM	nt	nt
COc1cccc(/C=N/NC(=O)CNC(=O)c2ccc3c(c2)OCCO3)c1O	i	i	i	i	i	i
COc1ccc2nc(SCC(=O)C(C)(C)C)[nH]c2c1	2µM	nt	14.6µM	?	nt	2.24µM
COc1cc(/C=N/NC(=O)c2ccccc2)ccc1O	i	i	?	?	i	i
SMILES	NPC1 prom act	SMN2 splice up	ELG1 genotox	FLuc modulator	Luc counter	Rab9 promoter act
O=C(/C=C/c1ccccc1)c1cccs1	nt	nt	nt	nt	i	nt
Cc1cc2n(n1)CCC(=O)N2Cc1ccc(C(=O)Nc2ccc(F)cc2F)cc1	nt	nt	nt	i	nt	nt
O=C(/C=C/c1c(F)cccc1Cl)N1CCc2ccccc2C1	i	nt	i	17µM	nt	i
COc1ccc(/C=C/C(=O)NC(=S)Nc2ccc(S(=O)(=O)Nc3cc(OC)ncn3)cc2)cc1	i	i	i	15µM	i	i
Cc1ccc(S(=O)(=O)NCC(=O)OCC(=O)c2cc(C)n(-c3ccccc3)c2C)cc1	i	?	i	15µM	i	i
CC(C)COc1ccc(/C=C2/Sc3ccccc3C2=O)cc1	?	?	?	1.35µM	i	i
Oc1ccc(/C=C/c2ccc3ccccc3n2)cc1	?	2.8µM	0.26µM	0.13µM	?	?
O=C(NCCC(=O)N1CCN(c2ccccn2)CC1)c1ccc([N+](=O)[O-])cc1	nt	nt	i	nt	nt	nt
Cc1cc(N2CCCCC2)n2ncc(-c3ccccc3)c2n1	0.45µM	i	?	0.27µM	i	0.32µM
CCc1ccc(NC(=O)N(Cc2cn(CC)c3ccccc23)C2CCCCC2)cc1	nt	12.6µM	nt	?	nt	nt
CCCCCOC(=O)c1[nH]c2c(c1C)C(=O)C(C(=O)OC)C(C)C2 (stereo not given)	i	i	i	11µM	i	?
Fc1ccc(-c2cnc(-c3cccs3)o2)cc1	4µM	i	?	6µM	i	3.5µM
COc1cc(/C=N/Nc2nncn2/N=C/c2ccc(O)c(OC)c2)ccc1O	?	25µM	i	0.38µM	10µM	?
CCOC(=O)CN1C(=O)c2cccnc2Oc2ccccc21	nt	i	nt	i	nt	nt
O=C(Nc1ccccc1)C1=C[C@@H](C2CC2)C[C@@H](OCc2ccc(CO)cc2)O1	i	nt	i	11µM	nt	i
C/C(=N/Nc1nc(-c2ccccc2)cc(-c2ccc(F)cc2)n1)c1cccc(N)c1	i	i	i	9.53µM	i	i
COC(=O)C1C(=O)c2c([nH]c(C(=O)OC3CCCCCC3)c2C)CC1C (stereo not given)	?	?	18µM	?	i	?
COCc1nc(-c2ccc(-c3ccc(C)cc3)nc2OC)no1	i	i	i	17µM	i	?
Cc1cccc(-c2noc(-c3ccc(Cl)cc3[N+](=O)[O-])n2)c1	0.71µM	?	?	1.5µM	i	2.5µM
Cc1ccnc(SCC(=O)c2ccc(Br)s2)n1	i	i	i	i	i	i
Cc1ccc(NC(=O)/C=C/c2ccc([N+](=O)[O-])s2)c(C)c1	i	i	?	i	i	i
Cc1cccc(-n2ncc3c(NC4CCCC4)ncnc32)c1	nt	nt	nt	3µM	nt	nt
Cc1ccc2nc(NC(=O)CN3C(=O)NC4(CCCC4)C3=O)sc2c1	i	nt	i	9.5µM	nt	i
CC(C)C[C@@H](CC(=O)N[C@@H](CCC(=O)O)CC(=O)O)NC(=O)[C@@H]1CCCC[C@H]1NC(=O)C[C@@H](NC(=O)C[C@H](CO)NC(=O)[C@@H]1CNCC[C@H]1N)C(C)C	nt	i	nt	nt	i	nt
C[C@]12CCC(=O)C=C1CCC1C2C(O)C[C@]2(C)C1CC[C@]2(O)C(=O)COC(=O)CCC(=O)O (stereo not given in full)	nt	i	nt	nt	i	nt
SMILES	NPC1 prom act	SMN2 splice up	ELG1 genotox	FLuc modulator	Luc counter	Rab9 promoter act
CCOc1ccc2nc(N3CCC(C(=O)NC4CCCCC4)CC3)sc2c1	i	nt	i	?	nt	i
O=C1C(c2ccccc2)=[N+]([O-])c2ccccc21	i	nt	?	12µM	nt	i
Cc1ccc(NS(=O)(=O)c2cccc(C(=O)N/N=C/c3ccc4c(c3)OCCO4)c2)c(C)c1	i	i	i	11µM	i	i
COc1ccc(C2CC(c3ccccc3)=NN2c2ccc(S(N)(=O)=O)cc2)cc1OC (stereo not given)	i	i	i	i	i	i
NNC(=O)c1ccc(Cn2cc(Cl)cn2)cc1	i	i	i	i	i	i
COc1c(O)c(O)cc2c1oc1c3cc(C)ccc3oc(=O)c21	nt	i	nt	nt	i	nt
COc1ccc(C2CC(=O)N(Cc3cccc(C)c3)c3c2c(C)nn3-c2nc(C)cc(C)n2)c(OC)c1 (stereo not given)	nt	nt	nt	i	nt	nt

Screens from PubChem BioAssay.
